# Where “and” joins values, the source holds several entries; their conditions need not be identical. Identical values can stand only once. Where a structure was tested more than once in an assay, its records may differ in their call. Calls of active or inactive are those of the source. How the source made its calls: active means hit-call score of the fitted dose curve at least 0.9, where 1 is the maximum; inactive means score below 0.9.
# Read-out: Interleukin-10 (IL10), IL10 (gene 3586)
# Assay: BSK_IMphg_IL10: BioMAP Diversity Plus: IMphg Assay for Interleukin-10 (IL10) Biomarker Activity (AID 2284294)
# Settings: primary human endothelial cells with macrophages
# Description: BSK_IMphg is a cell-based, multiplexed-readout assay that uses venular endothelial cells and macrophages, a human vascular primary cell, with measurements taken at 24 hours after chemical dosing in a microplate: 96-well plate.BSK_IMphg_IL10 is an assay component measured in the BSK_IMphg assay. It measures IL-10 antibody related to regulation of gene expression using ELISA technology.Data from the assay component BSK_IMphg_IL10 was analyzed at the endpoint, BSK_IMphg_IL10, in the positive analysis fitting direction relative to DMSO as the negative control and baseline of activity. Using a type of binding reporter, gain or loss-of-signal activity can be used to understand protein changes. To generalize the intended target to other relatable targets, this assay endpoint is annotated to the 'cytokine' intended target family, where the subfamily is 'interleukins'.
# The levels of cell surface (or secreted, indicated by the prefix "s") biomarker endpoints were measured by ELISA. Overt cytotoxicity to cells in confluent adherent cultures (all systems other than the BT system) was assessed by measuring total protein levels using sulforhodamine B (SRB) staining in parallel cultures at the time of biomarker measurements, indicated as SRB endpoints. For proliferation assays for adherent cell types, individual cell types are cultured at sub-confluence and relative cell numbers quantified by SRB staining at time points optimized for each system (48 h: 3C and CASM3C systems; 72 h: BT and HDF3CGF systems; 96 h: SAg system). SRB was performed by staining cells with 0.1% SRB after fixation with 10% TCA and reading wells at 560 nm.Viability and proliferation of PBMC (T cells) was quantified by Alamar Blue reduction for the SAg and BT systems. For PBMC viability (referred to as PBMC Cytotoxicity within the assay endpoint names), cells were plated (75,000/well in a 96-well plate) and then chemical samples added for 1 h before addition of activators, SEB and TSST-1 (20 ng/mL final concentration each). Cells were incubated for 90 h. Then, Alamar Blue (20 uL/well) (Invitrogen, Cat DAL1100) was added for 6 h, and the plates were read with a fluorescence microplate reader at 546/580 nm (excitation/emission). For PBMC proliferation, cells were plated and activated as above but incubated for only 16 h prior to addition of Alamar Blue. Plates were read after 6 h.
Structure (SMILES),outcome,AC50
OCC(F)(F)C(F)(F)C(F)(F)C(F)(F)C(F)(F)C(F)(F)C(F)(F)C(F)(F)C(F)(F)C(F)(F)C(F)(F)F,inactive,835 nM (active)
O=C(O)CCC(F)(F)C(F)(F)C(F)(F)C(F)(F)C(F)(F)C(F)(F)F,,38 µM (active) and 30 µM (active)
CN(Cc1cnc2nc(N)nc(N)c2n1)c1ccc(C(=O)N[C@@H](CCC(=O)O)C(=O)O)cc1,inactive,
O=S(=O)(O)C(F)(F)C(F)(F)C(F)(F)C(F)(F)C(F)(F)C(F)(F)C(F)(F)C(F)(F)C(F)(F)C(F)(F)F,inactive,13300 nM (active)
O=C(O)C(F)(F)OC(F)(F)C(F)(F)OC(F)(F)C(F)(F)OC(F)(F)C(F)(F)C(F)(F)C(F)(F)F,,53.4 µM (active) and 56.3 µM (active)
O=P(O)(O)CCC(F)(F)C(F)(F)C(F)(F)C(F)(F)C(F)(F)C(F)(F)C(F)(F)C(F)(F)F,,39.7 µM (active) and 31.3 µM (active)
CN(CCO)S(=O)(=O)C(F)(F)C(F)(F)C(F)(F)C(F)(F)C(F)(F)C(F)(F)C(F)(F)C(F)(F)F,inactive,
O=C(CC(=O)C(F)(F)C(F)(F)C(F)(F)F)c1cccs1,,22 µM (active) and 29.2 µM (active)
O=C(O)CCC(F)(F)C(F)(F)C(F)(F)C(F)(F)C(F)(F)F,inactive,
O=P(O)(O)CCC(F)(F)C(F)(F)C(F)(F)C(F)(F)C(F)(F)C(F)(F)F,inactive,
C=CC(=O)OCCC(F)(F)C(F)(F)C(F)(F)C(F)(F)C(F)(F)C(F)(F)C(F)(F)C(F)(F)F,inactive,
